CRFBP-R2 block: antagonists of CRF-binding protein/CRF-R2 receptor complex. hit rate 0.59% among 350,000. HEK293 CRF-R2/CRF-BP, CRF-induced calcium fluorescence. AID 588475. inhibition, % at 11.8 µM;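 active means inhibition of the ligand-induced calcium signal above about 50% at the single tested concentration, limit read from the data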
CRFBP-R2 agonist: agonists of human CRF-binding protein/CRF-R2 receptor complex; HEK293 CRF-R2/CRF-BP, calcium dye fluorescence (FLIPR); percent of saturating CRF peptide response; activation, % at 13.2 µM; hit rate 0.46% among 350,000;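 active means activation of at least 50%, plus an integration ratio under a set limit after plate pattern correction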;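 further: plate controls were neutral control wells without compound for no effect and CRF at EC100 for full effect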
cardiac RTF act: cardiac RTF calcium sensitization | activation, % at 7.2 µM | IANBD-labeled TnC RTF fluorescence at EC20 calcium; 0% EC20 calcium, 100% full calcium | hit rate 0.24% among 340,000 | AID 493008 | P19429+P45379;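 active means activation above the mean over all tested compounds plus 3 SD, cut at about 30% in these data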;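 further: rise in fluorescence read as greater calcium sensitivity of cardiac thin filaments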
Cardiac RTF inh: cardiac RTF calcium desensitization. hit rate 0.12% among 340,000. P19429+P45379. IANBD-labeled cardiac RTF, Ca2+ fluorescence. inhibition, % at 7.15 µM. AID 493244;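 active means inhibition above the mean inhibition of all tested compounds plus 3 SD, cut at about 17% in these data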;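 further: assay run at fixed EC70 calcium of 1.6 mM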
* hit, by the source's call; . = no result given. Most compounds without a hit are left out; they make up all but 1.3% or so of the library.

SMILES | CRFBP-R2 block | CRFBP-R2 agonist | cardiac RTF act | Cardiac RTF inh
O=C(CSCc1ccccc1)Nc1cc([N+](=O)[O-])ccc1F | 85* | -1 | 6 | -14
CC(C)Oc1ccc(CNC(=O)CCCN2C(=O)C(c3ccccc3)Oc3cccnc32)cc1 (stereo not given) | 4 | 2 | 1 | -9
CNC[C@@H]1OCc2ccccc2-c2ccccc2C(=O)N([C@H](C)CO)C[C@@H]1C | -11 | 0 | . | .
COc1ccc(CNC(=S)Nc2cccc(C)c2C)cc1 | 52* | -1 | -4 | -1
O=C(c1cccc(S(=O)(=O)Nc2ccc(Br)cc2)c1)N1CCCC1 | -16 | 1 | -2 | -13
O=C1CCCN1CCCNS(=O)(=O)c1ccc(F)cc1F | -6 | 2 | -2 | -1
Cc1[nH]c2ccccc2c1C(=O)CN1C(=O)NC(C)(c2ccc(Cl)cc2Cl)C1=O (stereo not given) | -199 | 67* | 14 | 1
CCN(CC)c1ccc(C(=O)O)cc1 | -3 | 2 | 1 | 10
CC1=CC(C)(C(Cl)(Cl)Cl)C(C)=CC1=NO (stereo not given) | 57* | 0 | . | .
Cc1nn(-c2ccccc2)c(Cl)c1CN(C(=O)CCl)c1ccc(Cl)cc1 | 78* | 0 | -4 | -2
COc1ccc(Cl)cc1NC(=O)c1ccoc1C | 80* | -2 | -1 | 5
Cc1cc(C)cc(-n2c(C)cc(C(=S)N3CCOCC3)c2C)c1 | 57* | -2 | -7 | 5
CCOc1cccc2cc(C(=O)NCc3ccc(OC)cc3)c(=N)oc12 | 2 | -8 | -2 | -12
O=C(NNC(=O)c1ccc[nH]1)c1cccc(C(F)(F)F)c1 | -1 | 1 | 1 | -1
Cc1ccc(S(=O)(=O)NCC(=O)N(CC(=O)NCc2ccco2)Cc2ccccc2)cc1 | -56 | 55* | 0 | -16
Cc1ccc(C(=O)O)cc1NC(=S)NC(=O)c1ccc(-c2ccc(Cl)cc2)o1 | 2 | 0 | -4 | -12
CSc1nccc(NC(=O)c2cccc(Br)c2)n1 | -10 | 0 | -6 | 0
N#C/C(=C/c1ccccc1)C(=O)NCc1ccccc1 | -31 | -2 | 4 | -3
Cc1nn(CC(=O)NCCCN2CCC(Cc3ccccc3)CC2)c(=O)c2cc(-c3ccccc3)nn12 | -7 | 1 | -2 | -7
CC1CCCC(C)N1C(=O)COC(=O)COc1ccc(C#N)cc1 (stereo not given) | 72* | 0 | -3 | 7
CCOc1ccc2c(c1)c(=O)c(S(=O)(=O)c1ccc(CC)cc1)cn2C | 1 | -2 | 3 | -7
Cc1onc(-c2ccccc2)c1C(=O)Nc1nnc(CC(C)C)s1 | -19 | 0 | -5 | -7
Cc1cc[n+](-c2[nH]c(=O)sc2/C=N/NC([S-])=Nc2ccccc2)cc1C | 4 | 14 | 51* | -66
COc1ccc(Cl)cc1NC(=O)C1CCN(C(=O)C2CC(=O)N(c3ccc(C)cc3)C2)CC1 (stereo not given) | 23 | 1 | 1 | -8
COc1ccc(CNS(=O)(=O)NCc2ccccc2)cc1OC | -285 | 274* | -5 | -11
SMILES | CRFBP-R2 block | CRFBP-R2 agonist | cardiac RTF act | Cardiac RTF inh
COc1ccc(N2C(=O)CN(Cc3ccc(OC)c(OC)c3)C2=S)cc1 | 24 | 0 | 3 | -10
COc1cccc(CNCc2cccnc2)c1OCc1ccccc1 | 19 | -3 | 1 | -8
C[C@]12c3[nH]c4ccccc4c3CCN1C(=O)C(CC(=O)NCC13CC4CC(CC(C4)C1)C3)C[C@@H]2C(=O)N1CCOCC1 (stereo not given in full) | -48 | 55* | -6 | -1
COc1ccc(C=Cc2ccc3ccccc3n2)c(OC)c1 | -7 | 80* | . | .
Cc1ccc(S(=O)(=O)c2nnn3c2nc(N2CCOCC2)c2ccccc23)cc1C | 55* | 1 | -2 | -9
CCCCN1C(=O)C(C(=O)OCc2ccccc2)CC2=C1CCCC2=O (stereo not given) | 5 | 0 | -9 | 3
CC1C2=C(CC(C)(C)CC2=O)NC2=C1C(=O)CC(C)(C)C2 | -85 | 68* | 0 | -3
CCCCC[C@@H]1C=C(C(=O)O)[C@H](c2ccc(Cl)c(Cl)c2)N1S(=O)(=O)c1ccc(C)cc1 | 28 | 4 | -14 | 2
COc1ccc(NC(=O)CSc2nnc(CNC(=O)c3ccco3)o2)c(OC)c1 | 0 | 0 | -5 | -1
CCOc1ccc(S(=O)(=O)N2CCN(C(=O)c3ccncc3)CC2)cc1 | 62* | 1 | -3 | 0
COc1ccc(CNC(=O)CNC(=O)c2c(C)nn(C)c2Cl)cc1 | -4 | 1 | 3 | -2
COc1ccccc1C(=O)NC(CCSC)C(=O)NC1CCCCCC1 (stereo not given) | 101* | -1 | 9 | -14
CC1=NN(c2ccccc2)C(c2ccco2)C1 (stereo not given) | 7 | -2 | -6 | -6
CCc1cccc(CC)c1NC(=O)COC(=O)CC1c2ccccc2CCN1S(=O)(=O)c1ccc(F)cc1 (stereo not given) | 15 | 0 | 4 | -13
OC1(c2ccccc2)c2ccccc2-c2ncccc21 (stereo not given) | -1 | 0 | 11 | -14
Cc1ccc(N2CCN(C(=O)CN3C(=O)c4ccccc4C3=O)CC2)cc1 | 56* | 0 | 5 | -6
COc1ccc2c(c1)c(C(=O)O)c(C)n2-c1ccc(Cl)cc1 | 106* | 3 | -4 | -3
CC(C)c1ccc(NC(=O)COc2ccc(F)cc2C(=O)c2cnn(-c3ccccc3)c2)cc1 | -44 | -2 | 10 | 0
Cc1ccc(/C=C(\CCC(=O)O)c2nc3ccccc3s2)cc1[N+](=O)[O-] | 5 | -1 | -1 | 0
CC(=O)Nc1cccc(N/C(N)=N/c2nc(C)cc(C)n2)c1 | 13 | -1 | 1 | 9
COC(=O)N/N=C/c1cc(N=Nc2ccccc2Cl)ccc1O | 9 | 0 | -6 | 7
COc1cc2nc(/C=C/c3ccc(N(C)C)cc3)sc2cc1SC | -486 | 332* | 25 | -99
N#C/C(=C\c1cccn1-c1ccccc1)C(=O)NC1CCCCC1 | 127* | -3 | -4 | -4
CN(CC(=O)NCc1cccs1)CC(=O)Nc1ccccc1Cl | 17 | -1 | . | .
Brc1ccc(-c2cnnc(N3CCCC3)n2)cc1 | -39 | 2 | 79* | -57
SMILES | CRFBP-R2 block | CRFBP-R2 agonist | cardiac RTF act | Cardiac RTF inh
CCC1(c2ccccc2)NC(=O)N(CC(=O)Nc2ccc(OC)nc2)C1=O (stereo not given) | -62 | 93* | 61* | -80
CCCN(C(=O)c1cc(Cl)nc2ccccc12)C1CCS(=O)(=O)C1 (stereo not given) | 75* | -2 | 1 | 1
O=C1N/C(=N/N=C/c2ccc(F)cc2)SC1c1ccccc1 (stereo not given) | 52* | -1 | . | .
Cc1cc(-c2ccc3ccccc3c2)n2ncnc2n1 | 16 | 6 | 13 | -7
Cc1cccc(C(=O)N2CCc3ccccc3C2)c1[N+](=O)[O-] | 85* | -5 | -1 | 2
COc1ccc(NC(=O)CN(C)C(=O)c2oc3c(ccc4ccccc43)c2C)cc1 | -6 | 0 | -3 | -2
